Structures are written as SMILES. The whole screen tested about 220,000 compounds, of which about 130 (0.059%) were called active. Shown is part of a subset that was picked to be rich in actives. A number with no mark means an inactive call. No stated cut-off is given here; in the data, active means inhibition above about 25%; inactive means the rest.

The experiment deals with Furin (Homo sapiens) (UniProt P09958). The experiment in a line: human furin inhibitors, primary screen, biochemical, fluorescence intensity (AID 463115). Conditions: purified furin, fluorogenic substrate cleavage, active compounds read high; at 30 µM unless noted.
Furin (Homo sapiens), sequence (P09958 108-714 limits assumed): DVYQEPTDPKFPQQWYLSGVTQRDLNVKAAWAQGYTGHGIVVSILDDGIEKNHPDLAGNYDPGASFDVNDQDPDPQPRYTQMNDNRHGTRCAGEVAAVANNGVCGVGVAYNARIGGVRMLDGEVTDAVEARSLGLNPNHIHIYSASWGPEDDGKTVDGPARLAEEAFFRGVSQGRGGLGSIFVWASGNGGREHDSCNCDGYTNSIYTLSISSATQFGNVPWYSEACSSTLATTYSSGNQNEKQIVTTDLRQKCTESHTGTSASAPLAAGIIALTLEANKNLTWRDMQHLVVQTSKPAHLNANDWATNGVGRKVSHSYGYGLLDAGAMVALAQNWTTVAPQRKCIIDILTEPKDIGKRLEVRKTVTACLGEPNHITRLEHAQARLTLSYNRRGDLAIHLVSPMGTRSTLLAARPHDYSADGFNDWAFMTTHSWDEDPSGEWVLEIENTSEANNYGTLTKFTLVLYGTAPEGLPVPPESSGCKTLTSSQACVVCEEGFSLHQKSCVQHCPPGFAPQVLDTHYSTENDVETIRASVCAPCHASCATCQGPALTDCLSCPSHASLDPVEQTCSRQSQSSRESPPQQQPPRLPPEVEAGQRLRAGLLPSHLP
Regarding `CC1=NN(C(=O)Cc2ccc(C)cc2)C(O)(c2cccnc2)C1` (centres undefined), the inhibition (in general, the change of the read-out against control, counted positive when it falls) was -14% [at 20 µM].
Take `COc1ccc(C(=O)Nc2c(Cl)cc(Cl)cc2C(=O)N2CCC(C)CC2)cc1`: the inhibition was -7.28%.
With `COC(=O)/C=C/C(=O)NCc1ccco1`, the inhibition is -23.2% [at 20 µM].
In the case of `Cc1nn(C)cc1C(=O)Nc1ccccc1Br`, the inhibition is -17.2%.
Next, `CNC(=S)N/N=C/c1cn(Cc2ccc(C)cc2)c2ccccc12`: -4.13%; `COC(=O)CCc1sc(Nc2ccc(Br)cc2)nc1-c1ccc(OC)cc1`: -10.8%; `O=C(NCCc1ccccn1)c1cc(-c2ccc(Cl)cc2)nc2ccccc12`: -20.1%.
Next, `Cc1ccc(C(=O)NC(=S)Nc2ccc3[nH]c(=O)[nH]c3c2)cc1C`: -13.7%.
Consider `CCCC(=O)NC(C)C(c1cccs1)N1CCN(c2ccccc2)CC1` (centres undefined), for which the inhibition was 25.4% [at 20 µM] (active).
Next, `CC(C)C(=O)NCc1cc(-c2ccc(Cl)cc2)no1`: 2.24%; `CC1=CC=CN2C1=NC(=O)CC2(C)C(=O)N(CC(=O)NC1CCCC1)c1ccccc1C` (centres undefined): -22.6%; `CCC(=O)NC(Nc1nc2ccc(C)cc2s1)(C(=O)OC)C(F)(F)F` (centres undefined): -11.3% [at 20 µM].
Next, `Cc1ccc(C2(C(F)(F)F)N=C3Sc4cc(C)cc(C)c4N3C(=O)N2)cc1` (centres undefined): -11.5% [at 20 µM]; `O=C(NC1CCN(Cc2ccccc2)CC1)c1c(F)cccc1F`: -12.2%.
`NNc1nc2c(Cl)cccc2s1`: the inhibition is -15.9%.
The value for `CCCC1OC23CCCCC2C(C#N)(C#N)C1(C#N)C(=N)O3` (centres undefined) was -12.5%; that for `CC1CN(S(=O)(=O)c2ccc(C(=O)NN3CCN(C)CC3)cc2)CC(C)O1` (centres undefined) was -23.8%.
Next, `O=C(O)Cc1csc(NC(=O)CSc2nnnn2-c2ccc(O)cc2)n1`: -27.1%; `C=C(C)C1CC=C(C)/C(=N/NC(=O)CCCNc2cccc(C)c2)C1` (centres undefined): -8.06%; `Cc1cc(Cl)c(S(=O)(=O)N(C)C)cc1OCC(N)=O`: -12.9% [at 20 µM].
As to `Cc1cc(NC(=O)CSc2nc3ccccc3n2CC(C)C)no1`, the inhibition was -16.9%.
Regarding `S=C(NN=C1CCN(Cc2ccccc2)CC1)NC1CCCCC1`, the inhibition is -25.8%.
Next, `COc1ccc(OC)c(S(=O)(=O)NCCC(C)C)c1`: -25.7%.
The value for `CC(NC(=O)Nc1ccccc1)C(c1cccs1)N1CCN(c2ccccc2)CC1` (centres undefined) was -13.8%.
Next, `COc1ccc(C(=O)NC(=S)Nc2ccc(Cl)cn2)cc1OC`: -15.4%.
Consider `OC(CNCC1CCCO1)Cn1c2ccc(Br)cc2c2cc(Br)ccc21` (centres undefined), for which the inhibition was 31.4% [at 20 µM] (active).
Next, `C/C=C/C(=O)Nc1ccc(N2CCN(c3ccc(C(F)(F)F)cn3)CC2)nc1`: -27.8%; `C=CC(COCc1ccccc1)N(Cc1ccccc1)S(=O)(=O)c1ccccc1Br` (centres undefined): -14.6%.
`COc1ccc2c(CC(=O)OCC(=O)Nc3ccccc3[N+](=O)[O-])coc2c1`: the inhibition is -10.8%.
Next, `CSc1ccccc1-c1nnc(-c2ccc(Cl)cc2)o1`: -17.9% [at 20 µM]; `CCOC(=O)/C(C#N)=C\c1c(C)cc(C)c(COC(C)=O)c1C`: -3.87% [at 20 µM].
Next, `CCOC(=O)/C(=C\c1ccc([N+](=O)[O-])cc1)C(=O)c1cc(C(C)=O)c(Nc2ccccc2)s1`: -2.4%.
The value for `C=CCC(CC=C)(C(N)=O)c1ccccc1` was -29.7%; that for `CC(C)CCN1CCN(Cc2ccc(C(F)(F)F)cc2)CC1CCO` (centres undefined) was -11.2%; that for `CCC(=O)Nc1sc(C(=O)Nc2ccccc2)c(C)c1C(=O)OC` was -21.3%.
With `O=C(NN1C(=O)C2C(C1=O)C1C=CC2C12CC2)c1ccccc1Cl` (centres undefined), the inhibition is -7.61%.
Regarding `Fc1ccccc1OCCCCn1cncn1`, the inhibition was -28.7% [at 20 µM].
With `O=C(Nc1nccs1)C1CCN(S(=O)(=O)c2ccc(Cl)c(C(F)(F)F)c2)CC1`, the inhibition was -14.1% [at 20 µM].
`COc1cccc(/C=N/NC(=O)CNC(=O)c2ccc(S(=O)(=O)N3CCOCC3)cc2)c1OC`: the inhibition is -9.37%.
The value for `CC(C)(C)c1nc2ccccc2c(=O)n1N1C(=O)c2ccccc2C1=O` was -15.6% [at 20 µM]; that for `CC(C)NC(=O)C(=O)N/N=C/c1ccco1` was -9.76% [at 20 µM]; that for `CC12CN3CCN(CC(C3)/C1=N\NC(=O)c1ccccc1N)C2` was -14.7%.
The value for `CCCCc1ccc(NC(=S)N2CCCC(CO)C2)cc1` (centres undefined) was -6.03%; that for `Clc1ccc(C[n+]2cc(-c3ccccc3)n3c2CCC3)cc1` was -20.2%.
Next, `CCO[C@H]1OC(C(=O)N2CCCCCCC2)=C[C@@H](c2ccc(C(F)(F)F)cc2)[C@@H]1CCCO`: -28%; `CCC(C)(C)NC(=O)C(c1cccc(OC)c1OC)N(CC(C)C)C(=O)CCC(=O)Nc1cc(C)on1` (centres undefined): -14.8%; `CCCOn1c(-n2nc(C)cc2C)nc2ccccc2c1=O`: -1.39% [at 20 µM].
Turning to `COc1cc(OC)c(C(=O)OC(C)C(=O)Nc2cc(C(F)(F)F)ccc2Cl)cc1OC` (centres undefined), the inhibition was -12.3%.
Consider `CCOc1ccc(NC(=S)NC(=O)/C=C/c2ccc(OC)cc2)c([N+](=O)[O-])c1`, for which the inhibition was -14.6%.
Next, `CCCCNC(=O)OC(C)CNC(=O)OC` (centres undefined): -9.97% [at 20 µM].
The value for `CNC(=O)c1[nH]cnc1C(=O)N[C@@H](CC(C)C)C(=O)OCc1ccccc1` was -29.8%.
Next, `CSCC[C@H](NC(=O)OC(C)(C)C)C(=O)N/N=C/c1cc2ccc(C)cc2nc1Cl`: -14.1%; `Cc1ccccc1NC(=O)Nc1ccccc1N1CCCCC1`: -10.3%.
Turning to `CC1(C)CC(=O)C(N=Nc2ccc(S(=O)(=O)N3CCCCCC3)cc2)=C(O)C1`, the inhibition was -26.5%.
Next, `Cn1c(=O)c2c(ncn2CC(COCc2ccccc2Cl)OCc2ccccc2Cl)n(C)c1=O` (centres undefined): -9.34% [at 20 µM]; `COc1ccc([N+](=O)[O-])cc1NC(=O)COC(=O)/C=C/c1ccco1`: -30.9%; `O=C(c1ccc(OC2CCN(C(=O)c3cccnc3)CC2)cc1)N1CCCCCC1`: -20.3%.
Next, `O=C1CCCC(O)=C1C=NCCc1ccccc1`: -20.8%.
Next, `CC(C)(C)NC(=O)NC(=O)COC(=O)Cc1ccc(Cl)cc1Cl`: -11.5%.

Source of the values: PubChem BioAssay AID463115 (University of Pittsburgh Molecular Library Screening Center, 2010).
